Data from PubChem BioAssay (Tox21).
Results filed as inconclusive are left out. The source made the active and inactive calls. Calls follow the shape of the dose curve; as a rule, active = well fitted curve in the direction sought with a large enough effect in the repeat runs; inconclusive = weak or mixed curves; inactive = no such curve, though single readings can be large; an effect the other way counts as inactive or inconclusive.

Assays:
[1] = A CellTox Green Cytotoxicity Assay to monitor cytotoxicity in HEK293 cells - 40 hour (AID 1224871); also: nearly all actives have a fitted effect of over 45% in size
Outline: (§1)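 Dead-cell fluorescence measured kinetically: asymmetric cyanine dye, HEK293, 600 cells/well, 5 h settle, 23 nL cpd/DMSO, 37 C, reads 0–40 h every 8 h.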

[2] = qHTS RealTime-Glo MT Cell Viability Assay in HEK293 cells - 16 hour (AID 1224872); also: top concentration of the series differs between compounds; nearly all actives have a fitted effect of over 50% in size
Outline: (§2)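 Assay medium contained NanoLuc luciferase plus cell-permeant prosubstrate, added with HEK293 cells at 600 cells/well. After 5 h at 37 C/5% CO2 compounds were added; plates stayed at 37 C for 40 h with serial luminescence reads.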

[3] = qHTS RealTime-Glo MT Cell Viability Assay in HepG2 cells - 8 hour (AID 1224873); also: nearly all actives have a fitted effect of over 55% in size
Outline: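 Real-time viability: cells seeded at 600 per well together with NanoLuc and cell-permeant prosubstrate, compounds added after 5 h incubation. Luminescence tracked at 0, 8, 16, 24, 32 and 40 h of exposure.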

[4] = qHTS RealTime-Glo MT Cell Viability Assay in HEK293 cells - 40 hour (AID 1224874); settings: RealTime-Glo luminescence; max response: stronger effect = lower value; also: nearly all actives have a fitted effect of over 50% in size
Outline: (§3)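 600 HEK293 cells per well, dispensed already mixed with RealTime-Glo MT reagents. Compound dosing came 5 h later. The same wells were read for luminescence at 0, 8, 16, 24, 32 and 40 h of exposure at 37 C.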

[5] = A CellTox Green Cytotoxicity Assay to monitor cytotoxicity in HEK293 cells - 24 hour (AID 1224875); also: series mostly up to about 77 µM; nearly all actives have a fitted effect of over 45% in size
Outline: as §1

[6] = A CellTox Green Cytotoxicity Assay to monitor cytotoxicity in HepG2 cells - 16 hour (AID 1224876); also: nearly all actives have a fitted effect of over 45% in size
Outline: (§4)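 First, HepG2 cells (600/well) mixed with reagent were plated; second, after 5 h at 37 C they received compounds via pintool; third, fluorescence was measured at 0 h through 40 h at 8 h intervals.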

[7] = qHTS RealTime-Glo MT Cell Viability Assay in HepG2 cells - 32 hour (AID 1224877); also: nearly all actives have a fitted effect of over 55% in size
Outline: (§5)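 qHTS, HepG2, 600 cells/well, RealTime-Glo (NanoLuc + prosubstrate) added with cells; 5 h preincubation; DMSO compound addition; 37 C; luminescence at 0/8/16/24/32/40 h.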

[8] = A CellTox Green Cytotoxicity Assay to monitor cytotoxicity in HepG2 cells - 24 hour (AID 1224878); also: nearly all actives have a fitted effect of over 45% in size
Outline: as §4

[9] = A CellTox Green Cytotoxicity Assay to monitor cytotoxicity in HepG2 cells - 40 hour (AID 1224879); also: nearly all actives have a fitted effect of over 40% in size
Outline: as §4

[10] = qHTS RealTime-Glo MT Cell Viability Assay in HEK293 cells - 0 hour (AID 1224880)
Outline: as §3

[11] = A CellTox Green Cytotoxicity Assay to monitor cytotoxicity in HEK293 cells - 32 hour (AID 1224881); also: nearly all actives have a fitted effect of over 40% in size
Outline: as §1

[12] = A CellTox Green Cytotoxicity Assay to monitor cytotoxicity in HepG2 cells - 0 hour (AID 1224882); also: nearly all actives have a fitted effect of over 35% in size
Outline: as §4

[13] = A CellTox Green Cytotoxicity Assay to monitor cytotoxicity in HepG2 cells - 32 hour (AID 1224883); also: nearly all actives have a fitted effect of over 50% in size
Outline: as §4

[14] = A CellTox Green Cytotoxicity Assay to monitor cytotoxicity in HEK293 cells - 8 hour (AID 1224884); also: nearly all actives have a fitted effect of over 35% in size
Outline: as §1

[15] = qHTS RealTime-Glo MT Cell Viability Assay in HEK293 cells - 24 hour (AID 1224886); also: top concentration of the series differs between compounds; nearly all actives have a fitted effect of over 50% in size
Outline: as §2

[16] = qHTS RealTime-Glo MT Cell Viability Assay in HEK293 cells - 8 hour (AID 1224887)
Outline: as §3

[17] = A CellTox Green Cytotoxicity Assay to monitor cytotoxicity in HEK293 cells - 16 hour (AID 1224888); also: nearly all actives have a fitted effect of over 35% in size
Outline: as §1

[18] = qHTS RealTime-Glo MT Cell Viability Assay in HepG2 cells - 0 hour (AID 1224889); also: nearly all actives have a fitted effect of over 50% in size
Outline: as §5

[19] = A CellTox Green Cytotoxicity Assay to monitor cytotoxicity in HepG2 cells - 8 hour (AID 1224890); also: nearly all actives have a fitted effect of over 45% in size
Outline: as §4

[20] = qHTS RealTime-Glo MT Cell Viability Assay in HepG2 cells - 16 hour (AID 1224885); also: nearly all actives have a fitted effect of over 50% in size
Outline: as §5
% is scaled to controls: 0 for no effect and ±100 for the full control effect.

CCOC(=O)CC(=O)c1ccccc1
inactive: Potency [1] | Potency [2] | outcome [3] | max response [4] 10.1% | outcome [5] | outcome [6] | outcome [7] | outcome [8] | Potency [9] | Potency [10] | Potency [11] | outcome [12] | Potency [13] | Potency [14] | Potency [15] | Potency [16] | outcome [17] | Potency [18] | outcome [19]

CC(C)c1ccc2cc(C(C)C)ccc2c1
inactive: Potency [1] | Potency [2] | outcome [3] | max response [4] 11.1% | outcome [5] | outcome [6] | outcome [7] | outcome [8] | Potency [9] | Potency [10] | Potency [11] | outcome [12] | Potency [13] | Potency [14] | Potency [15] | Potency [16] | Potency [18] | outcome [19]

CC(C)(C)c1nnc(NS(=O)(=O)c2ccc(N)cc2)s1
inactive: Potency [1] | Potency [2] | outcome [3] | max response [4] 2.09% | outcome [5] | outcome [6] | outcome [7] | outcome [8] | Potency [9] | Potency [10] | Potency [11] | outcome [12] | Potency [13] | outcome [20] | Potency [15] | Potency [16] | outcome [17] | Potency [18] | outcome [19]

Cc1cc(NC(=O)C2=C(O)c3ccccc3S(=O)(=O)N2C)no1
inactive: Potency [1] | Potency [2] | outcome [3] | max response [4] 4.93% | outcome [5] | outcome [6] | outcome [7] | outcome [8] | Potency [9] | Potency [10] | Potency [11] | outcome [12] | Potency [13] | outcome [20] | Potency [15] | Potency [16] | outcome [17] | outcome [19]

CC(C)N(c1ccccc1)C(C)C
inactive: Potency [1] | Potency [2] | outcome [3] | max response [4] 4.56% | outcome [5] | outcome [6] | outcome [7] | outcome [8] | Potency [9] | Potency [10] | Potency [11] | outcome [12] | Potency [13] | Potency [14] | Potency [16] | outcome [17] | Potency [18] | outcome [19]

O=C(O)c1cc(Br)c(O)c(Br)c1
inactive: Potency [1] | Potency [2] | outcome [3] | max response [4] -4.67% | outcome [5] | outcome [6] | outcome [7] | outcome [8] | Potency [9] | Potency [10] | Potency [11] | outcome [12] | Potency [13] | Potency [14] | Potency [15] | Potency [16] | Potency [18] | outcome [19]

O=C1O[C@@H]2[C@@H](O)[C@H](O)O[C@@H]2[C@H]1O
inactive: Potency [1] | Potency [2] | outcome [3] | max response [4] -0.399% | outcome [5] | outcome [6] | outcome [7] | outcome [8] | Potency [9] | Potency [10] | Potency [11] | outcome [12] | Potency [13] | outcome [20] | Potency [15] | Potency [16] | outcome [17] | Potency [18] | outcome [19]

CC(=O)NCCCCCC(=O)O
inactive: Potency [1] | Potency [2] | outcome [3] | max response [4] 5.61% | outcome [5] | outcome [6] | outcome [7] | outcome [8] | Potency [9] | Potency [10] | Potency [11] | outcome [12] | Potency [13] | outcome [20] | Potency [15] | Potency [16] | outcome [17] | Potency [18] | outcome [19]

CC1(CO)CN(c2ccccc2)NC1=O (stereo unspecified)
inactive: Potency [1] | Potency [2] | outcome [3] | max response [4] -10.7% | outcome [5] | outcome [6] | outcome [7] | outcome [8] | Potency [9] | Potency [10] | Potency [11] | outcome [12] | Potency [13] | Potency [14] | Potency [15] | Potency [16] | outcome [17] | Potency [18] | outcome [19]

O=C(NCCc1c[nH]c2ccccc12)c1cccnc1
inactive: Potency [1] | Potency [2] | outcome [3] | max response [4] -11.8% | outcome [5] | outcome [6] | outcome [7] | outcome [8] | Potency [9] | Potency [10] | Potency [11] | outcome [12] | Potency [13] | outcome [20] | Potency [15] | Potency [16] | outcome [17] | Potency [18] | outcome [19]
